± gives the standard deviation of the averaged measurements. The full ranking holds about 25,000 sequences; the median of “ln(normalized median fluorescence intensity)” is about 10, and the highest 2% start at about 12. The entries come from a sample that favours the highest values as a whole.

The subject of the assay is PfAP2-G AP2 domain (GST-tagged). Put plainly: gcPBM binding intensity (ln(normalized median fluorescence intensity)); higher = stronger DNA binding. An outline of the steps: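 An Agilent 4 × 180k array of primer-extended double-stranded 36-bp intergenic genomic probes, with negative controls, was incubated for 1 h with GST-tagged P. falciparum DNA-binding domains expressed in E. coli. Alexa488 anti-GST antibody detected bound protein, scanned at 488 nm. Binding intensity is the highest Masliner-normalised natural-log median intensity across replicate spots of either probe orientation.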
“ATTTTGTTATTATATATATATATATATATATATATA [XGTACX_negctrl_site590]”: the “gcPBM binding intensity (ln)” value came out at 9.89 ± 0.49.
To “GATCATTTAAAATAAGTAATATTTTTTTTACTTTTG [TGCATGCA_negctrl_site602]” belongs 9.62 ± 0.26; to “TTCCATGTAGGACATGCATGCAGTTTTTAAAATATT [TGCATGCA_site481]”, 11 ± 0.69.
“TTATTTTTTAGTAGTACACACTTTTTGTACCTTTTA [CACACA_site4503]”: the “gcPBM binding intensity (ln)” value was 11.8 ± 1.1.
To “TACTTTTCATCTTCTTAACACACAAAAAAAAAAAAA [CACACA_site9290]” belongs 10.1 ± 0.52; to “TATATAATATATATATGTACACATATACATTTTTAT [XGTACX_site2832]”, 11.5 ± 0.97; to “TATAAAAAAAAATGTGGTACATATTTCCATTTTCCA [XGTACX_site4571]”, 11.3 ± 0.76.
The figure for “TCATTTTAAGGAAAAAGTACAAAATAATATGTTCCT [XGTACX_site1903]” is 11 ± 0.65.
Regarding “ATAATAATATGTGGGTGTACATATACACATATATAT [XGTACX_site4356]”, the “gcPBM binding intensity (ln)” value stood at 11.3 ± 0.71.
“TTTATATATTTTAGGTGTACATAAATTTTTATATAT [XGTACX_site5597]”: the “gcPBM binding intensity (ln)” value worked out at 11.7 ± 1.1.
To “AAATTTATATATAGTTGTACAAAAATATGTTTCGTA [XGTACX_site4801]” belongs 11.2 ± 0.57.
For the sequence “ATATATATATAGTACGCACACATAGTTGTACATTAA [CACACA_site2787]”, the “gcPBM binding intensity (ln)” value was 12 ± 1.3.
As to “TTCAATATACATATGTGTACTAAAATAAATAGAAAA [XGTACX_site5708]”, the “gcPBM binding intensity (ln)” value came to 11.3 ± 0.83.
With “TTTTAAAGAAAAAAATGTACAAAATTTTTATTTTAA [XGTACX_site1496]”, the “gcPBM binding intensity (ln)” value turned out to be 10.6 ± 0.35.
Regarding “ACTTCAAAAATAAACTGTACGTAAAAAAAAAAAAAA [XGTACX_site795]”, the “gcPBM binding intensity (ln)” value was found to be 11.5 ± 1.
Regarding “ATTCTGAATGTTATGCGTACATATTAATCCTATTTA [XGTACX_site1216]”, the “gcPBM binding intensity (ln)” value worked out at 11.5 ± 0.93.
To “GTAATTATATACATACGTACATACACATATGTATAT [XGTACX_site4149]” belongs 11.3 ± 0.65; to “TTCTTATTTTATATTTCACACATTTTTACTATACTT [CACACA_site5817]”, 10.08 ± 0.071; to “ATTTTATAACATTCATGTACACATTTCATTTATTTG [XGTACX_site3028]”, 11.3 ± 0.77.
The figure for TATAATTTATAAGTAGTGCATTTCTTTTCATTTTTA is 10.03 ± 0.057; for “TCATATTCCAAAAAAAAAAAAAAAAAAAAAAAAATA [CACACA_negctrl_site1293]” it is 9.66 ± 0.3.
The figure for “GTACCTATTTCATACACACACACACCCAAACAAACA [CACACA_site976]” is 10.7 ± 0.51.
Turning to “ATGACTTACATATATAGTACTTTGTTTTGGAGTTGC [XGTACX_site94]”, the “gcPBM binding intensity (ln)” value turned out to be 10.8 ± 0.45.
To “TTATTTAAATAATATGTACACACATTTAAAAAATTA [CACACA_site8912]” belongs 11.6 ± 0.95; to “AAAAAATACTTATAAAGTACTAATATATATAAGCAG [XGTACX_site743]”, 10.9 ± 0.48; to “TATAATATAAAAATGAGTACATAGATAATAATATTT [XGTACX_site2376]”, 11.3 ± 0.74.
As to “TTATTTATTTTTATATGTACACAAAAAAAAAAAAAA [XGTACX_site1459]”, the “gcPBM binding intensity (ln)” value amounted to 11.5 ± 1.1.
As to “ATTAGGCATATTTTCTGTACACAATAATAAAAAAAA [XGTACX_site3957]”, the “gcPBM binding intensity (ln)” value worked out at 11.6 ± 0.91.
The figure for “AAGAAAAAAGGGGACAAGGCATATCTATATATACAT [TGCATGCA_negctrl_site172]” is 10.7 ± 0.52; for “TATATATATATATATGTACACACATATATACCTTTC [CACACA_site8854]” it is 11.3 ± 0.71; for “AAAAAAAAATTAAAAACACACATATATATATATATA [CACACA_site1580]” it is 9.9 ± 0.67.
On to “AAAAAAAAAACATACACACACACAAATATTTATATA [CACACA_site437]”, for which the “gcPBM binding intensity (ln)” value was 9.85 ± 0.11.
The figure for “TTTTTTTAATAAAAGTGTACCAAATTATATACACAT [XGTACX_site6811]” is 11.1 ± 0.64; for “GATGATGTTTATTTGTGTACATATTAATACTTAATA [XGTACX_site1902]” it is 11.4 ± 0.82.
“TCTTTAATGATGTGTACACAAGAAAACATTGTTAAG [CACACA_site5299]”: the “gcPBM binding intensity (ln)” value is 11.7 ± 0.89.
To “GAACGTATCATGTGTACACACAAATTGTTTTTTTTT [CACACA_site2020]” belongs 11.7 ± 0.91; to “AGAATTAAAATAATACGTACACACATGTATAATACA [XGTACX_site1878]”, 11.5 ± 0.82; to “ATAAATAATTGTAGTTGTACATGATATTTTTATTAC [XGTACX_site550]”, 11.1 ± 0.63.
“AGACATTAATGAAGGTGTACATATATTTGACAGAAT [XGTACX_site655]”: the “gcPBM binding intensity (ln)” value was determined as 11.6 ± 1.
“ATAAATCATAAGGAGAGTACATAAATAAAATAATCA [XGTACX_site8825]”: the “gcPBM binding intensity (ln)” value was determined as 11.2 ± 0.71.
The figure for “AATAAATATATTAAAAGTACACAAATATTATTTAAT [XGTACX_site2482]” is 11.4 ± 0.76; for “TAATGACAATAAAAATAAATAAATAAAAAAAAAAAA [TGCATGCA_negctrl_site321]” it is 9.51 ± 0.59.
The figure for “AAATAAAATTTTATGTGTACGCAAAAAGTTGTAAGC [XGTACX_site8911]” is 11.9 ± 1.3; for “TTTTTTTTTCCCGTAAATATTGAGACAACCATAATG [CACACA_negctrl_site41]” it is 10.6 ± 0.54; for “TATGTAACAAAAAAAAGTACACATATATATAGTGTA [XGTACX_site7772]” it is 11.6 ± 0.85.
The figure for “AATTTATTAGATAGATGTACATTTTAATAAAAGTAG [XGTACX_site6819]” is 11.1 ± 0.67.
On to “AAAAAAAATTTTATCTGTACACATTTTTTTCTTTTT [XGTACX_site4229]”, for which the “gcPBM binding intensity (ln)” value stood at 11.6 ± 0.74.
With “TTAAAAAAAAAAAAAAGTACACACTTATAAAATATT [XGTACX_site1630]”, the “gcPBM binding intensity (ln)” value came out at 11.6 ± 0.91.
As for “ACAAAAATGAGATGGTGTACGCACAAATAAATAATA [XGTACX_site5221]”, the “gcPBM binding intensity (ln)” value came out at 11.7 ± 0.79.
The figure for “GAATATATATTCATATGTACACAATTTATGTATTAT [XGTACX_site4719]” is 11.4 ± 0.79; for “ATATATATTAACAATACACACGTGTATACCTTATTG [CACACA_site5258]” it is 10.5 ± 0.22; for “ATTTTCTTATATATATTTTGTATATATTTTGTACAT [CACACA_negctrl_site1496]” it is 10.5 ± 0.39.
As to “AATAATATATTTAGGGGTACATAATAATATATTTTA [XGTACX_site8366]”, the “gcPBM binding intensity (ln)” value was 11.6 ± 1.1.
To “AAAACAAACATTACACGTACAAAACAAGTTATAGAC [XGTACX_site6320]” belongs 11.4 ± 0.74.
As to “TATTACCCATATTATACACACATATATTATATATAT [CACACA_site1567]”, the “gcPBM binding intensity (ln)” value is 10.3 ± 0.2.
For the sequence “AATATGGTTATATATATATATATATATATATATATT [GTGCAC_negctrl_site566]”, the “gcPBM binding intensity (ln)” value amounted to 9.67 ± 0.071.
The figure for “TTTTATTATTTGTCTTGTACTCATTGTAAGAGTATG [XGTACX_site1538]” is 11.4 ± 0.91; for “TTTTGGATACTTCATTTGTCCTGTTTTTTTTTTTTA [CACACA_negctrl_site399]” it is 10.7 ± 0.37.
The figure for “TCCTTACCTATTAAAGCATGCTCGAATATATATTTT [TGCATGCA_site53]” is 9.81 ± 0.18; for “AATTTTTTAAATGTGTGTACATATTATTTAAATAAT [XGTACX_site5967]” it is 11.5 ± 0.73.

These data come from the supplement of paper PMC11417369.
